Laboratory results: PubChem BioAssay (NCATS)
Calls of active or inactive are those of the source. Entries that show only a call come without a potency. The call rests on the fitted dose curve; in most records, active means well fitted inhibition curve with a large enough effect; inconclusive means small, poorly fitted or top-dose-only effect; inactive means no such curve, though single readings can be large or run the other way.

Assay: qHTS assay for measurement of the activity of small molecule inhibitors on Zika virus induced Caspase-3 activity in human astrocytoma cells (AID 1224859)
Conditions: SNB-19 ZIKV-induced caspase-3/7, luminescence, 6 h; series mostly up to 45.7 µM
Description: National Center for Advancing Translational Sciences [NCATS]
Johns Hopkins University School of Medicine
Increase in the Caspase-3 activity indicates an activation of apoptosis cell death pathway caused by Zika virus infection in certain types of neuronal cells including human neural progenitor cells (hNPCs), astrocytes, and astrocytoma cell line (SNB-19). This cell-based caspase-3 activity assay measures the increased caspase-3 activity in the astrocytoma cell line (SNB-19) after a 6-hour Zika virus infection with a luminescence readout. A decrease in the luminescence signal in this assay by small molecule treatment indicates an inhibitory effect of that small molecule on the Zika virus induced caspase-3 activity that may correlate with its effect on reduction of Zika virus caused cell death.
The medium for SNB-19 cells is composed of RPMI 1640 (ATCC, Cat.# 30-2001), 10% fetal bovine serum (FBS) (GE healthcare Life Sciences, Cat.# SH30071.03), and 1% Pen/Strep (Gibco, Cat.# 15140-122). A Caspase-Glo 3/7 assay kit (catalog number G8092; Promega, Madison, WI) was used to detect caspase-3 activity induced by Zika virus infection in human cells. The reagent mixture was reconstituted as described in the protocol from the manufacturer. Polystyrene tissue culture treated and PDL coated white plates were obtained from Greiner Bio-One (Monroe, NC). Cells were seeded in 384- or 1536-well assay plates and cultured at 37 C with 5% CO2 for 16 to 20 hours. The typical cell seeding density in the 1536-well plate assay is 250 cells/well in 3ul medium for SNB-19 cells in tissue culture treated plates. Compounds were added to cells and incubated for one hour before addition of ZIKV solution to cells (2 FFU/cell). After incubation at 37 C with 5% CO2 for 6 hours, the reagent mixture of Caspase-Glo 3/7 assay kit was added to each well, followed by incubation at room temperature for 30 minutes. The luminescence intensity of the assay plates was measured using a ViewLux plate reader (PerkinElmer). Data were normalized by using the cell-containing wells without ZIKV as a negative control (0% induction of caspase 3/7 activity) and wells containing ZIKV infected cells (Caspase-3 activity induced) as a positive control (100% induction of caspase 3 activity). The percentage inhibitions of the increased Caspase-3 activity by small molecule inhibitors were then calculated.

Structure (SMILES) | Potency
Cn1c(=O)c2c(ncn2C)n(C)c1=O | inactive
CC1COc2c(N3CCN(C)CC3)c(F)cc3c(=O)c(C(=O)O)cn1c23 (stereo not given) | inactive
Fc1ccc([C@@H]2CCNC[C@H]2COc2ccc3c(c2)OCO3)cc1 | inactive
NS(=O)(=O)c1cc2c(cc1Cl)NCNS2(=O)=O | inactive
O=C1Cc2cc(CCN3CCN(c4nsc5ccccc45)CC3)c(Cl)cc2N1 | inactive
O=C(C1CCCCC1)N1CC(=O)N2CCc3ccccc3C2C1 (stereo not given) | inactive
O=C(c1ccc(OCCN2CCCCC2)cc1)c1c(-c2ccc(O)cc2)sc2cc(O)ccc12 | inactive
CC(C)NCC(O)COc1ccc(CCOCC2CC2)cc1 (stereo not given) | inactive
Nc1ccn([C@H]2CC[C@@H](CO)O2)c(=O)n1 | inactive
COc1cc2nc(N(C)CCCNC(=O)C3CCCO3)nc(N)c2cc1OC (stereo not given) | inactive
COC(=O)Nc1nc2ccc(C(=O)c3cccs3)cc2[nH]1 | inactive
CC(=O)OCC(CCn1cnc2cnc(N)nc21)COC(C)=O | inactive
CC1(C)O[C@H]2CC(=O)OC[C@]23[C@H]2CC[C@@]4(C)[C@H](c5ccoc5)OC(=O)[C@H]5O[C@]54[C@]2(C)C(=O)C[C@@H]13 | inactive
CN(C)CCCN1c2ccccc2CCc2ccc(Cl)cc21 | inactive
CN(Cc1cnc2nc(N)nc(N)c2n1)c1ccc(C(=O)N[C@@H](CCC(=O)O)C(=O)O)cc1 | inactive
Cc1ccc(-c2cc(C(F)(F)F)nn2-c2ccc(S(N)(=O)=O)cc2)cc1 | inactive
CC12CC3CC(C)(C1)CC(N)(C3)C2 | inactive
CC#C[C@]1(O)CC[C@H]2[C@@H]3CCC4=CC(=O)CCC4=C3[C@@H](c3ccc(N(C)C)cc3)C[C@@]21C | inactive
CN(C)CCC=C1c2ccccc2C=Cc2ccccc21 | inactive
NC(=O)OCC(COC(N)=O)c1ccccc1 | inactive

Structure (SMILES) | Potency
CN(C)C(=N)N=C(N)N | inactive
CC(C)Cc1ccc(C(C)C(=O)O)cc1 (stereo not given) | inactive
CCC1(C)CC(=O)NC1=O (stereo not given) | inactive
COc1ccccc1OCCNCC(O)COc1cccc2[nH]c3ccccc3c12 (stereo not given) | inactive
CS(=O)(=O)CCNCc1ccc(-c2ccc3ncnc(Nc4ccc(OCc5cccc(F)c5)c(Cl)c4)c3c2)o1 | inactive
Cc1cnc(C(=O)NCCc2ccc(S(=O)(=O)NC(=O)NC3CCCCC3)cc2)cn1 | inactive
N[C@@H](Cc1c[nH]c2ccc(O)cc12)C(=O)O | inactive
O=C(CCCN1CCC(O)(c2ccc(Cl)cc2)CC1)c1ccc(F)cc1 | inactive
CC(C)(Oc1ccc(C2CC2(Cl)Cl)cc1)C(=O)O (stereo not given) | inactive
CCOC(=O)C(C)(C)Oc1ccc(Cl)cc1 | inactive
NC(CO)C(=O)NNCc1ccc(O)c(O)c1O (stereo not given) | inactive
CN1C2CCC1CC(OC(=O)C(CO)c1ccccc1)C2 (stereo not given) | inactive
CNCCCC12CCC(c3ccccc31)c1ccccc12 | inactive
CC(CCc1ccc(O)cc1)NCCc1ccc(O)c(O)c1 (stereo not given) | inactive
NCCS(=O)(=O)O | inactive
Cn1cnc2c1c(=O)[nH]c(=O)n2C | inactive
CC(C)NCC(O)c1ccc(O)c(O)c1 (stereo not given) | inactive
CN(C)C(=O)C(CCN1CCC(O)(c2ccc(Cl)cc2)CC1)(c1ccccc1)c1ccccc1 | inactive
Cc1cn([C@H]2C[C@H](N=[N+]=[N-])[C@@H](CO)O2)c(=O)[nH]c1=O | inactive
Clc1ccc2nsnc2c1NC1=NCCN1 | inactive
